{"source": "PubChem BioAssay (EPA / NIEHS)", "key": {"AR (gene 367) [1]": {"biological_target": "AR (gene 367) (UniProt P10275)", "sequence (P10275 whole entry, looked up)": "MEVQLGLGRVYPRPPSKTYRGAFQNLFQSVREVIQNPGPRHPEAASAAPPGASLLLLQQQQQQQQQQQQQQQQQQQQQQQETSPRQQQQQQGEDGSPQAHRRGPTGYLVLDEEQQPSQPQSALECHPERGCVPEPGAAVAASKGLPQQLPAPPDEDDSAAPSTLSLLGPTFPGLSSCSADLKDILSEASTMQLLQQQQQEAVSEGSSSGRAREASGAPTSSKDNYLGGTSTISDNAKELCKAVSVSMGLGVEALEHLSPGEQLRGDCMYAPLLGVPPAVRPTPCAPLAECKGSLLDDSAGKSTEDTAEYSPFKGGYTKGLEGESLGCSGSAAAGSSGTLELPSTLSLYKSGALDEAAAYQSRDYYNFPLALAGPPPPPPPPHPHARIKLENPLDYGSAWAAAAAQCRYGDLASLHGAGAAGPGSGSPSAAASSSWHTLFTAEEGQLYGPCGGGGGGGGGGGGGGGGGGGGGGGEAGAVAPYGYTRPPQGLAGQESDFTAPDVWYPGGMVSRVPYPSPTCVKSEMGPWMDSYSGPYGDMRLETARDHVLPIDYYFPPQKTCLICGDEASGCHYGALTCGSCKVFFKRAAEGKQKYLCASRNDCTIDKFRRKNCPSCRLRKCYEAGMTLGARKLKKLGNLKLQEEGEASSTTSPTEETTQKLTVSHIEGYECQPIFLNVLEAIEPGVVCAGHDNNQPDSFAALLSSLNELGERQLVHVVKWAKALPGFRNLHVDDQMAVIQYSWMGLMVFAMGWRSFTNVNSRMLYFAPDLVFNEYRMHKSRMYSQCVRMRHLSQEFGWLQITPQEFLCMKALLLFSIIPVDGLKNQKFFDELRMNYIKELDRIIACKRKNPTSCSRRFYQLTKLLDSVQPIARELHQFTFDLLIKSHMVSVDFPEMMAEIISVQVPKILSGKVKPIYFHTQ", "assay": "ACEA_AR_antagonist_80hr: ACEA Biosciences xCELLigence Real-Time Cell Analysis on Androgen Receptor Antagonism for Proliferation (AID 2283787)", "how_it_was_run": "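Impedance readout (RT-CES), 80 h post-dose; loss-of-signal vs DMSO baseline. 22Rv1 cells in assay medium. Compounds: 8-pt 1:4 series, max 100 uM final, up to 0.5% DMSO; n = 2.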"}, "[2]": {"assay": "STM_H9_NormalizedViability: Cytotoxicity Assessment at 120 hours in the Stemina devTOX quickPredict H9 human embryonic stem cell (hESC)-based Assay (AID 2283784)", "how_it_was_run": "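Undifferentiated H9 hESCs kept pluripotent were exposed to compound, with media and chemical replaced every 24h. CellTiter-Fluor protease-substrate fluorescence was background-corrected and normalized per plate to the 0.1% DMSO vehicle; signal loss indicates reduced viability.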"}, "AR (gene 367) [3]": {"biological_target": "AR (gene 367) (UniProt P10275)", "assay": "ACEA_AR_agonist_80hr: ACEA Biosciences xCELLigence Real-Time Cell Analysis on Androgen Receptor Agonism for Proliferation (AID 2283783);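 also: hits increase impedance growth signal above DMSO baseline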", "how_it_was_run": "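22Rv1 human prostate cancer cells were seeded after preconditioning in assay medium and monitored overnight, then dosed in an eight-point 1:4 dilution series from 100 uM (≤0.5% DMSO). Impedance-based growth was read at 80 h, gain-of-signal versus DMSO.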"}, "[4]": {"biological_target": "Estrogen receptor (Homo sapiens) (UniProt P03372)", "sequence (P03372 whole entry, looked up, the tested form may be a part)": "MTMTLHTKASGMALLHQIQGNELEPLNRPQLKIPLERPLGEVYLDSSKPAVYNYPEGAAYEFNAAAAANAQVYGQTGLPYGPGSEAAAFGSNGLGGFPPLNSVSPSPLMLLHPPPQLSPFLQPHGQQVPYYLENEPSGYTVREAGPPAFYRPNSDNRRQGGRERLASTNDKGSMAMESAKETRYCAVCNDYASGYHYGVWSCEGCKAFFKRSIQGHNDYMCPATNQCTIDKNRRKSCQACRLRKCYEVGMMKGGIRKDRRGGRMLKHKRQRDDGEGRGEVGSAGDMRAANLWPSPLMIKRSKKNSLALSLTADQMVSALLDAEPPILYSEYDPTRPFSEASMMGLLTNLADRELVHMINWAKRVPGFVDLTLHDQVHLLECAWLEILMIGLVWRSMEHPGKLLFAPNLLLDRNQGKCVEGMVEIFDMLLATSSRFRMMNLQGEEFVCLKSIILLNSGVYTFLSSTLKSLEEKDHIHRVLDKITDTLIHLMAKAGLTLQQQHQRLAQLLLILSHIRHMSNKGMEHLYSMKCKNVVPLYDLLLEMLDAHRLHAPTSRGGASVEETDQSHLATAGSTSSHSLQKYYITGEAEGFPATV", "assay": "ATG_hERa_XSP1: Attagene TRANS-FACTORIAL Multi-Species (XSP1) HepG2 Assay for human Estrogen Receptor (ESR1) (AID 2283780)", "how_it_was_run": "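HepG2 cells transiently transfected with GAL4-UAS reporter units and chimeric NR-Gal4 constructs; 24 h after dosing, reporter mRNA quantified by RT-PCR and capillary electrophoresis. Medium contained 3 nM 6-alpha-fluorotestosterone; activity fitted as gain-of-signal versus DMSO.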"}, "[5]": {"tested_on": "turtle Estrogen Receptor (ESR1), gene 101933533", "assay": "ATG_trERa_XSP1: Attagene TRANS-FACTORIAL Multi-Species (XSP1) HepG2 Assay for turtle Estrogen Receptor (ESR1) (AID 2283781)", "how_it_was_run": "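HepG2 cells transiently transfected with GAL4-UAS reporter units and chimeric NR-Gal4 constructs, dosed for 24 h with 3 nM 6-alpha-fluorotestosterone present. Reporter mRNA was quantified by RT-PCR, fluorescent labelling and capillary electrophoresis, with gain of signal fitted relative to DMSO.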"}, "[6]": {"assay": "ATG_M_19_XSP1: Attagene TRANS-FACTORIAL Multi-Species (XSP1) HepG2 Assay for M19 Transcription Factor (Internal Marker) (AID 2283798)", "how_it_was_run": "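HepG2 cells transiently transfected with multiplexed GAL4-UAS reporter units, dosed 24 h with 3 nM 6-alpha-fluorotestosterone present for partial AR stimulation. Reporter mRNA measured by RT-PCR with capillary electrophoresis; gain-of-signal fitted relative to DMSO.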"}, "[7]": {"assay": "ATG_M_32_XSP1: Attagene TRANS-FACTORIAL Multi-Species (XSP1) HepG2 Assay for M32 Transcription Factor (Internal Marker) (AID 2283799)", "how_it_was_run": "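HepG2 cells transiently transfected with multi-species TRANS reporter units, dosed 24 h with 3 nM 6-alpha-fluorotestosterone present. Internal-marker reporter mRNA quantified by RT-PCR and capillary electrophoresis; positive-direction fit versus DMSO.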"}, "[8]": {"tested_on": "zebrafish Peroxisome Proliferator-activated Receptor gamma (PPARg), gene 557037", "assay": "ATG_zfPPARg_XSP1: Attagene TRANS-FACTORIAL Multi-Species (XSP1) HepG2 Assay for zebrafish Peroxisome Proliferator-activated Receptor gamma (PPARg) (AID 2283801)", "how_it_was_run": "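HepG2 cells transiently transfected with GAL4-UAS reporter units including a zebrafish PPARg–GAL4 chimera, dosed 24 h with 3 nM 6-alpha-fluorotestosterone present. Reporter mRNA quantified by RT-PCR, FAM labelling, HpaI digestion and capillary electrophoresis; induction versus DMSO.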"}, "[9]": {"biological_target": "mouse Peroxisome Proliferator-activated Receptor gamma (PPARg), Pparg (gene 19016) (UniProt P37238)", "sequence (P37238 whole entry, looked up, the tested form may be a part)": "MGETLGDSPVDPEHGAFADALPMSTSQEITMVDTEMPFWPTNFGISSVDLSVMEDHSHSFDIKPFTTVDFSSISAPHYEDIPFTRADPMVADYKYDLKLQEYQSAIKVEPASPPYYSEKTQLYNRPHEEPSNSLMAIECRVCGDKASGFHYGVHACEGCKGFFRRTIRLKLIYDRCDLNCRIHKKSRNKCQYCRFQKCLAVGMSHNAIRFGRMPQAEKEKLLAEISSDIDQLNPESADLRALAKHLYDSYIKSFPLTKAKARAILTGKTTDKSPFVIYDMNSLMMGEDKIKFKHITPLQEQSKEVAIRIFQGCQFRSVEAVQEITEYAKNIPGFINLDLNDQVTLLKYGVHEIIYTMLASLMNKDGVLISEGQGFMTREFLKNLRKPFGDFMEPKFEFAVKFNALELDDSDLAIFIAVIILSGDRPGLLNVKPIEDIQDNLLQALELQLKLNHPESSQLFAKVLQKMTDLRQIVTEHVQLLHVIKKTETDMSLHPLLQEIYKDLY", "assay": "ATG_mPPARg_XSP1: Attagene TRANS-FACTORIAL Multi-Species (XSP1) HepG2 Assay for mouse Peroxisome Proliferator-activated Receptor gamma (PPARg) (AID 2283802)", "how_it_was_run": "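HepG2 cells transiently transfected with GAL4-UAS reporter units driven by mouse PPARg–GAL4 chimera; 3 nM 6-alpha-fluorotestosterone present. After 24 h dosing, reporter mRNA quantified by RT-PCR, fluorescent labelling and capillary electrophoresis; gain of signal versus DMSO.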"}, "[10]": {"biological_target": "Nuclear receptor subfamily 1 group I member 2 (Mus musculus) (UniProt O54915)", "sequence (O54915 whole entry, looked up, the tested form may be a part)": "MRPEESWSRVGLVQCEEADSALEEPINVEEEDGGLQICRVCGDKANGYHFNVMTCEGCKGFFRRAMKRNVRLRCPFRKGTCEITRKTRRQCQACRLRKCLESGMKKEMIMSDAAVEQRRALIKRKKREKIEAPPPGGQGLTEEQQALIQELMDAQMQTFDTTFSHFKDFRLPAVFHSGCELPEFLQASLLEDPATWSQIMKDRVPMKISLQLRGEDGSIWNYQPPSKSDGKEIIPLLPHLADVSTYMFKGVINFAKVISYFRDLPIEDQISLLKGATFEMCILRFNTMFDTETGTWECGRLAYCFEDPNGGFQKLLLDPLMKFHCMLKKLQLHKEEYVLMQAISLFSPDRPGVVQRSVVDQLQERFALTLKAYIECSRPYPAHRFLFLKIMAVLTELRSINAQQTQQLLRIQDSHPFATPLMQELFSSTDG", "assay": "ATG_mPXR_XSP1: Attagene TRANS-FACTORIAL Multi-Species (XSP1) HepG2 Assay for mouse Pregnane X Receptor (PXR) (AID 2283803)", "how_it_was_run": "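Transiently transfected HepG2 cells expressing a receptor-Gal4 chimera drive a GAL4-UAS reporter; 3 nM 6-alpha-fluorotestosterone included. Reporter mRNA read 24 h post-dose by RT-PCR and capillary electrophoresis; gain of signal relative to DMSO.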"}, "[11]": {"tested_on": "turtle Thyroid Hormone Receptor, alpha (TRa), gene 101949057", "assay": "ATG_trTRa_XSP1: Attagene TRANS-FACTORIAL Multi-Species (XSP1) HepG2 Assay for turtle Thyroid Hormone Receptor, alpha (TRa) (AID 2283806)", "how_it_was_run": "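HepG2 cells transiently transfected with GAL4-UAS reporter units and chimeric receptor-Gal4 constructs, with 3 nM 6-alpha-fluorotestosterone present. Reporter mRNA was quantified 24 h after dosing by RT-PCR, 6-FAM labelling and capillary electrophoresis; gain of signal versus DMSO.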"}, "[12]": {"biological_target": "zebrafish Thyroid Hormone Receptor alpha (TRa), thraa (gene 30670) (UniProt Q98867)", "sequence (Q98867 whole entry, looked up, the tested form may be a part)": "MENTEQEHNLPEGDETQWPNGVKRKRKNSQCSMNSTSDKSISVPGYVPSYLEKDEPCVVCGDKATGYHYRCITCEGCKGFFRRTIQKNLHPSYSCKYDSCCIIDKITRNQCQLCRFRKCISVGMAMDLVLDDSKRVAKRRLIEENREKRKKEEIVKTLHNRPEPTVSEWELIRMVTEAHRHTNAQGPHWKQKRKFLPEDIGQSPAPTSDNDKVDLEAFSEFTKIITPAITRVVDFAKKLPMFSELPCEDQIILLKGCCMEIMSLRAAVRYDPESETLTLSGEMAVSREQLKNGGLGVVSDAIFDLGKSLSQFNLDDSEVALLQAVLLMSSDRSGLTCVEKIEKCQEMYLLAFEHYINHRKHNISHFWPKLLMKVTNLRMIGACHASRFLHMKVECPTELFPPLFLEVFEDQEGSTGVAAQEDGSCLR", "assay": "ATG_zfTRa_XSP1: Attagene TRANS-FACTORIAL Multi-Species (XSP1) HepG2 Assay for zebrafish Thyroid Hormone Receptor alpha (TRa) (AID 2283807)", "how_it_was_run": "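HepG2 cells transiently transfected with GAL4-UAS reporter units including a zebrafish TRa–Gal4 chimera, dosed 24 h with 3 nM 6-alpha-fluorotestosterone present. Reporter mRNA quantified by RT-PCR and capillary electrophoresis; gain versus DMSO.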"}, "[13]": {"tested_on": "turtle Androgen Receptor (AR), gene 101947425", "assay": "ATG_trAR_XSP1: Attagene TRANS-FACTORIAL Multi-Species (XSP1) HepG2 Assay for turtle Androgen Receptor (AR) (AID 2283786)", "how_it_was_run": "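HepG2 cells transiently transfected with a turtle AR–GAL4 chimera and GAL4-UAS reporter, co-treated with 3 nM 6-alpha-fluorotestosterone for partial stimulation. Reporter mRNA is quantified at 24 h by RT-PCR and capillary electrophoresis, gain-of-signal versus DMSO.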"}, "[14]": {"assay": "ATG_M_06_XSP1: Attagene TRANS-FACTORIAL Multi-Species (XSP1) HepG2 Assay for M06 Transcription Factor (Internal Marker) (AID 2283790)", "how_it_was_run": "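Transfected HepG2 multi-reporter system treated 24 h in the presence of 3 nM 6-alpha-fluorotestosterone. The M06 internal marker transcript was quantified by RT-PCR with capillary electrophoresis as a background control, and gain of signal was scored versus DMSO.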"}, "[15]": {"assay": "ATG_M_61_XSP1: Attagene TRANS-FACTORIAL Multi-Species (XSP1) HepG2 Assay for M61 Transcription Factor (Internal Marker) (AID 2283797)", "how_it_was_run": "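HepG2 cells transiently transfected with multiplexed GAL4-driven reporter units, dosed 24 h with 3 nM 6-alpha-fluorotestosterone present. Reporter mRNA quantified by RT-PCR, 6-FAM labelling, HpaI digestion and capillary electrophoresis; internal-marker background control, gain of signal versus DMSO.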"}, "[16]": {"biological_target": "frog Thyroid hormone Receptor alpha (TRa), thra-a (gene 397942) (UniProt P15204)", "sequence (P15204 whole entry, looked up, the tested form may be a part)": "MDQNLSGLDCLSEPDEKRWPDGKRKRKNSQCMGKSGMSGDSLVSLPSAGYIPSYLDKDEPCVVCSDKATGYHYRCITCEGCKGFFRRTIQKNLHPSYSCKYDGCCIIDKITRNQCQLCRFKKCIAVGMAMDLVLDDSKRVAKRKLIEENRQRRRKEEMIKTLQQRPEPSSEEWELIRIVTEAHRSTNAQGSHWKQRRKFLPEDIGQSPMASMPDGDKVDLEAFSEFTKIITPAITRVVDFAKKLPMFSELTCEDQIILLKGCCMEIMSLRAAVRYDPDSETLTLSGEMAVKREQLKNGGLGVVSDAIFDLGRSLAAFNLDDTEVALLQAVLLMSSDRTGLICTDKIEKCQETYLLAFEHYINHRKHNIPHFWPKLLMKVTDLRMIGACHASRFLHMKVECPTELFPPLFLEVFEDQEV", "assay": "ATG_frTRa_XSP1: Attagene TRANS-FACTORIAL Multi-Species (XSP1) HepG2 Assay for frog Thyroid hormone Receptor alpha (TRa) (AID 2283804)", "how_it_was_run": "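HepG2 cells transiently transfected with frog TRa-GAL4 chimeric reporter units, dosed 24 hr with 3 nM 6-alpha-fluorotestosterone present; reporter mRNA quantified by RT-PCR, fluorescent labelling and capillary electrophoresis, gain of signal versus DMSO.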"}, "[17]": {"biological_target": "human Thyroid hormone Receptor alpha (TRa), THRA (gene 7067) (UniProt P10827)", "sequence (P10827 whole entry, looked up, the tested form may be a part)": "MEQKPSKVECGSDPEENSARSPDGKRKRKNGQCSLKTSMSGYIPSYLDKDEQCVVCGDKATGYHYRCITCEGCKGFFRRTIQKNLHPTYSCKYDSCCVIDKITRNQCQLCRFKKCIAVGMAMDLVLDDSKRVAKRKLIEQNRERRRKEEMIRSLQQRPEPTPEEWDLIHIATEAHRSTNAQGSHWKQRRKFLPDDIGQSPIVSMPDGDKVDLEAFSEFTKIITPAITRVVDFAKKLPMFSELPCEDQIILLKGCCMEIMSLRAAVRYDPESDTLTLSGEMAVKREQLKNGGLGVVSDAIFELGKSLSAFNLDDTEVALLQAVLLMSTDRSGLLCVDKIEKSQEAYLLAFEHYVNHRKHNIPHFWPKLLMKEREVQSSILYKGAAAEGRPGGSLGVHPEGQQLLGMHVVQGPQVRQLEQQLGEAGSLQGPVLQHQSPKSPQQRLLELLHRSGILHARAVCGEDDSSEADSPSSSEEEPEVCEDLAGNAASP", "assay": "ATG_hTRa_XSP1: Attagene TRANS-FACTORIAL Multi-Species (XSP1) HepG2 Assay for human Thyroid hormone Receptor alpha (TRa) (AID 2283805)", "how_it_was_run": "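HepG2 cells transiently transfected with GAL4-UAS reporter units expressing chimeric NR-Gal4 proteins, dosed 24 hours with 3 nM 6-alpha-fluorotestosterone present. Reporter mRNA measured by RT-PCR and capillary electrophoresis; gain of signal fitted versus DMSO.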"}}, "note": "Records with an inconclusive call do not appear. The source made the active and inactive calls. The calls were made as follows: active = hit-call score of the fitted dose curve at least 0.9, where 1 is the maximum; inconclusive = response in the unintended direction; inactive = score below 0.9."}
{"smiles": "c1cc2ccc3cccc4ccc(c1)c2c34", "values": [{"measurement": "AC50", "setting": "AR (gene 367) [1]", "value": "25.5 µM (active)"}]}
{"smiles": "CCSC(=O)N(CC)C1CCCCC1", "values": [{"measurement": "outcome", "setting": "[2]", "value": "inactive"}]}
{"smiles": "O=C(NC(=O)c1c(F)cccc1F)Nc1cc(Cl)c(OC(F)(F)C(F)F)c(Cl)c1", "values": [{"measurement": "outcome", "setting": "AR (gene 367) [3]", "value": "inactive"}, {"measurement": "AC50", "setting": "AR (gene 367) [1]", "value": "50 µM (active)"}]}
{"smiles": "CCCCCCOC(=O)c1ccccc1C(=O)OCCCCCC", "values": [{"measurement": "outcome", "setting": "[2]", "value": "inactive"}]}
{"smiles": "CO/C=C(/C(=O)OC)c1ccccc1COc1cccc(C(F)(F)F)n1", "values": [{"measurement": "outcome", "setting": "[2]", "value": "inactive"}]}
{"smiles": "C=CC(N)=O", "values": [{"measurement": "outcome", "setting": "[2]", "value": "inactive"}]}
{"smiles": "CCOCCOC(C)=O", "values": [{"measurement": "outcome", "setting": "[2]", "value": "inactive"}]}
{"smiles": "NS(=O)(=O)C(F)(F)C(F)(F)C(F)(F)C(F)(F)C(F)(F)C(F)(F)C(F)(F)C(F)(F)F", "values": [{"measurement": "AC50", "setting": "AR (gene 367) [1]", "value": "66.1 µM (active)"}]}
{"smiles": "O=NN(c1ccccc1)c1ccccc1", "values": [{"measurement": "outcome", "setting": "[2]", "value": "inactive"}]}
{"smiles": "ClC1=C(Cl)[C@]2(Cl)[C@@H]3[C@H]4C[C@H]([C@@H]5O[C@H]45)[C@@H]3[C@@]1(Cl)C2(Cl)Cl", "values": [{"measurement": "AC50", "setting": "[2]", "value": "88.1 µM (active)"}]}
{"smiles": "ClC(Cl)=C(c1ccc(Cl)cc1)c1ccc(Cl)cc1", "values": [{"measurement": "AC50", "setting": "[4]", "value": "4.53 µM (active)"}, {"measurement": "AC50", "setting": "[5]", "value": "5.5 µM (active)"}, {"measurement": "outcome", "setting": "[6]", "value": "inactive"}, {"measurement": "outcome", "setting": "[7]", "value": "inactive"}, {"measurement": "outcome", "setting": "[8]", "value": "inactive"}, {"measurement": "outcome", "setting": "[9]", "value": "inactive"}, {"measurement": "outcome", "setting": "[10]", "value": "inactive"}, {"measurement": "outcome", "setting": "[11]", "value": "inactive"}, {"measurement": "outcome", "setting": "[12]", "value": "inactive"}]}
{"smiles": "C=CC(=O)NCNC(=O)C=C", "values": [{"measurement": "outcome", "setting": "AR (gene 367) [3]", "value": "inactive"}, {"measurement": "AC50", "setting": "[2]", "value": "50 µM (active)"}, {"measurement": "outcome", "setting": "AR (gene 367) [1]", "value": "inactive"}]}
{"smiles": "CCCCCCCCOC(=O)c1ccccc1C(=O)OCCCCCCCC", "values": [{"measurement": "outcome", "setting": "AR (gene 367) [3]", "value": "inactive"}, {"measurement": "AC50", "setting": "AR (gene 367) [1]", "value": "50 µM (active)"}]}
{"smiles": "C[C@]12CCC(=O)C=C1CC[C@@H]1[C@@H]2CC[C@@]2(C)[C@H]1CC[C@]2(C)O", "values": [{"measurement": "AC50", "setting": "[4]", "value": "0.00117 µM (active)"}, {"measurement": "AC50", "setting": "[5]", "value": "0.00176 µM (active)"}, {"measurement": "AC50", "setting": "[13]", "value": "0.0018 µM (active)"}, {"measurement": "outcome", "setting": "[14]", "value": "inactive"}, {"measurement": "outcome", "setting": "[15]", "value": "inactive"}, {"measurement": "outcome", "setting": "[10]", "value": "inactive"}, {"measurement": "outcome", "setting": "[16]", "value": "inactive"}, {"measurement": "outcome", "setting": "[17]", "value": "inactive"}, {"measurement": "outcome", "setting": "[11]", "value": "inactive"}, {"measurement": "outcome", "setting": "[12]", "value": "inactive"}]}
